Here are results for 9 compounds from PubChem BioAssay (NCI).

Among the test systems are SR leukemia; RPMI-8226 leukemia; OVCAR-8 ovarian; OVCAR-5 ovarian; OVCAR-4 ovarian; SK-OV-3 ovarian; IGROV1 ovarian; OVCAR-3 ovarian; HS 578T breast; NCI/ADR-RES ovarian; T-47D breast; BT-549 breast; MDA-MB-435 melanoma; SW-620 colon; MCF7 breast; HCT-116 colon; HCC-2998 colon; KM12 colon.
Common to all, as to experiment: NCI-60 one-dose screen, 48 h (100 = growth as untreated, 0 = no growth, -100 = all killed)
What all share (conditions): 10 µM unless noted

Molecules are shown by their SMILES. Compounds without any hit were thinned out: in the full panel of roughly 83,000, 20% have a hit.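 Plates (96-well) were seeded with cells, treated with compound at one concentration, and incubated for 48 hours before percent growth was determined.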 A number with no mark means an inactive call. Active and inactive are the calls of the source. The calls were made as follows: active = growth percent below 10; inactive = the rest.

As to `CNCc1cccc2c1OCCOCCOCCN(C)S(=O)(=O)c1ccc(cc1)-c1cnc(N)c(n1)C(=O)N2`, the growth was -35% (active) with SR leukemia; 44.6% in the assay on RPMI-8226 leukemia; 52.9% in the assay on OVCAR-8 ovarian; 160% with OVCAR-5 ovarian; 72.8% in the assay on OVCAR-4 ovarian; 19.4% in the assay with SK-OV-3 ovarian. Further, the growth was 42.5% in the assay with IGROV1 ovarian; 42.8% with OVCAR-3 ovarian; 56.9% with HS 578T breast; 80.1% in the assay with NCI/ADR-RES ovarian; 47% in the assay on T-47D breast; 55.6% with BT-549 breast. Besides, the growth in the assay on MDA-MB-435 melanoma is 46.2%; with SW-620 colon, 37.8%; with MCF7 breast it was 42.2%; in the assay on HCT-116 colon, 15.4%; in the assay with HCC-2998 colon, 75.5%; in the assay on KM12 colon, 43.6%.
As to `CCN(CC)CCCC(C)NCCCNc1cccc2cccnc12` (configuration not stated), the growth was 91% in the assay on SR leukemia; 96.9% in the assay with RPMI-8226 leukemia; 91.9% in the assay with OVCAR-8 ovarian; 125% in the assay on OVCAR-5 ovarian; 83.2% in the assay with OVCAR-4 ovarian; 89.2% in the assay on SK-OV-3 ovarian. For the same compound, the growth with IGROV1 ovarian was 99.7%; with OVCAR-3 ovarian, 89.8%; in the assay on HS 578T breast, 105%; in the assay on NCI/ADR-RES ovarian, 92.3%; in the assay on T-47D breast, 89.5%; with BT-549 breast, 102%. In addition, the growth was 106% in the assay on MDA-MB-435 melanoma; 96.5% with SW-620 colon; 95.9% in the assay with MCF7 breast; 95.4% in the assay with HCT-116 colon; 82.5% in the assay on HCC-2998 colon; 102% in the assay with KM12 colon.
For the compound `c1ccc2c(Nc3cccc4ccccc34)cccc2c1`, the growth in the assay with SR leukemia was 31.6%; in the assay with RPMI-8226 leukemia, 68.3%; with OVCAR-8 ovarian, 65.7%; in the assay with OVCAR-5 ovarian, 103%; with OVCAR-4 ovarian it was 86%; in the assay on SK-OV-3 ovarian, 59.5%. Moreover, the growth in the assay with IGROV1 ovarian was 56.8%; in the assay with OVCAR-3 ovarian, 43.8%; with HS 578T breast, 62.6%; with NCI/ADR-RES ovarian it was 29.8%; in the assay on T-47D breast, 65.2%; in the assay on BT-549 breast, 62.8%. The growth is -27.7% (active) with MDA-MB-435 melanoma; 19% in the assay with SW-620 colon; 43.9% in the assay on MCF7 breast; 30.3% in the assay on HCT-116 colon; 78.4% with HCC-2998 colon; 33.6% with KM12 colon.
`Cc1ccc2cnc(N)c(C#Cc3cncc(C(=O)Nc4ccc(CN5CCN(C)CC5)c(C(F)(F)F)c4)c3)c2c1`: the growth in the assay with SR leukemia was -31.2% (active); in the assay with RPMI-8226 leukemia, -31.4% (active); in the assay on OVCAR-8 ovarian, -85.4% (active); in the assay with OVCAR-5 ovarian, -89% (active); with OVCAR-4 ovarian it was -88% (active); in the assay with SK-OV-3 ovarian, -17.5% (active). Besides, the growth was -59.8% (active) in the assay on IGROV1 ovarian; -97.6% (active) in the assay on OVCAR-3 ovarian; -39.2% (active) in the assay with HS 578T breast; -67.2% (active) with NCI/ADR-RES ovarian; -65.2% (active) in the assay on T-47D breast; -75.1% (active) in the assay on BT-549 breast. Further, the growth with MDA-MB-435 melanoma was -96.6% (active); in the assay with SW-620 colon, -86.1% (active); in the assay on MCF7 breast, -85.8% (active); in the assay with HCT-116 colon, -36.1% (active); in the assay with HCC-2998 colon, -82.9% (active); in the assay on KM12 colon, -82.6% (active).
As for `Nc1cc(O)cc2cccnc12`, the growth with SR leukemia was 73%; in the assay on RPMI-8226 leukemia it was 68.9%; in the assay with OVCAR-8 ovarian it was 80.9%; in the assay with OVCAR-5 ovarian, 107%; in the assay with OVCAR-4 ovarian it was 105%; in the assay on SK-OV-3 ovarian, 83.4%. For the same compound, the growth is 53.4% with IGROV1 ovarian; 88.8% in the assay on OVCAR-3 ovarian; 121% with HS 578T breast; 87.3% with NCI/ADR-RES ovarian; 83.9% in the assay on T-47D breast; 87% in the assay with BT-549 breast. The growth in the assay with MDA-MB-435 melanoma is -9.72% (active); with SW-620 colon it was 79.7%; in the assay with MCF7 breast, 55.8%; in the assay with HCT-116 colon it was 80.3%; in the assay with HCC-2998 colon, 100%; in the assay on KM12 colon, 99.8%.
On to `C/C=C/C(N)=O`, for which the growth in the assay with SR leukemia is 92%; in the assay on RPMI-8226 leukemia, 109%; in the assay with OVCAR-8 ovarian, 106%; in the assay on OVCAR-5 ovarian, 100%; with OVCAR-4 ovarian, 107%; in the assay on SK-OV-3 ovarian, 110%. The growth is 106% in the assay on IGROV1 ovarian; 99% in the assay on OVCAR-3 ovarian; 99.9% in the assay on HS 578T breast; 106% in the assay on NCI/ADR-RES ovarian; 115% with T-47D breast; 99.7% with BT-549 breast. The growth in the assay with MDA-MB-435 melanoma was 96.4%; in the assay with SW-620 colon it was 96.8%; in the assay with MCF7 breast, 92.1%; in the assay with HCT-116 colon, 98.4%; with HCC-2998 colon it was 109%; with KM12 colon, 103%.
Turning to `NC1=CC(=O)C(=O)c2ccccc21`, the growth in the assay with SR leukemia is 81.8%; in the assay with RPMI-8226 leukemia it was 79.3%; in the assay with OVCAR-8 ovarian, 64.2%; in the assay with OVCAR-5 ovarian, 93.3%; with OVCAR-4 ovarian, 69.3%; in the assay on SK-OV-3 ovarian it was 92.6%. In addition, the growth in the assay on IGROV1 ovarian is 89.7%; with OVCAR-3 ovarian, 84.1%; in the assay on HS 578T breast, 99.5%; in the assay with NCI/ADR-RES ovarian it was 58.7%; in the assay on T-47D breast it was 56.4%; in the assay on BT-549 breast it was 90.4%. For the same compound, the growth was -72.4% (active) with MDA-MB-435 melanoma; 98.9% in the assay on SW-620 colon; 86% in the assay on MCF7 breast; 63.4% in the assay with HCT-116 colon; 95% in the assay with HCC-2998 colon; 95.7% in the assay on KM12 colon.
As for `O=c1c2cccc3c(Nc4ccccn4)ccc(c32)c2nc3ccccc3n12`, the growth is 10.2% in the assay on SR leukemia; 49% in the assay with RPMI-8226 leukemia; 75.4% in the assay with OVCAR-8 ovarian; 83.3% in the assay on OVCAR-5 ovarian; 69.1% in the assay on OVCAR-4 ovarian; 89.1% with SK-OV-3 ovarian. Also, the growth with IGROV1 ovarian is 56.6%; in the assay on OVCAR-3 ovarian, 70%; with HS 578T breast, 111%; in the assay with NCI/ADR-RES ovarian, 74.6%; in the assay with T-47D breast it was 46.6%; in the assay on BT-549 breast, 87.4%. In addition, the growth in the assay with MDA-MB-435 melanoma was 99.4%; in the assay on SW-620 colon it was 77.1%; with MCF7 breast, 28.7%; in the assay on HCT-116 colon, 65%; with HCC-2998 colon, 68.5%; in the assay with KM12 colon, 74.8%.
With `Cc1nn(-c2nc3ccccc3[nH]2)c2c1C(c1ccc3c(c1)OCO3)CC(=O)N2` (configuration not stated), the growth was 14% with SR leukemia; -18.4% (active) in the assay on RPMI-8226 leukemia; 36.9% with OVCAR-8 ovarian; 105% in the assay with OVCAR-5 ovarian; 65.1% in the assay on OVCAR-4 ovarian; 54.9% in the assay with SK-OV-3 ovarian. Moreover, the growth with IGROV1 ovarian was 21.3%; in the assay with OVCAR-3 ovarian it was -24.3% (active); in the assay with HS 578T breast it was 38.2%; in the assay on NCI/ADR-RES ovarian it was 50.3%; in the assay with T-47D breast it was 45.6%; in the assay on BT-549 breast, 49.4%. For the same compound, the growth in the assay on MDA-MB-435 melanoma is 5.5% (active); in the assay with SW-620 colon, 10.8%; in the assay with MCF7 breast, 17.4%; in the assay with HCT-116 colon, 6.24% (active); with HCC-2998 colon, 63.6%; with KM12 colon, 1.53% (active).
